Screening results: PubChem BioAssay, National Center for Advancing Translational Sciences (NCATS)
Compounds with a hit are over-represented: about 12% of the library has one in this group of screens.
JMJD2A Tudor inh: qHTS Assay for Inhibitors of JMJD2A-Tudor Domain; AlphaScreen JMJD2A-Tudor / H3K4me3 peptide binding; Potency, µM (top dose mostly 114 µM), most hits filed as inhibitors; 4.4% of 390,000 active; AID 504339, 2011; note: nearly all actives have a fitted effect of over 50% in size
L3MBTL1 inh: qHTS Assay for the Inhibitors of L3MBTL1. 0.66% of 230,000 active. Potency, µM (doses to about 57.1 µM), hits mostly inhibitors. Lethal(3)malignant brain tumor-like protein 1 (Homo sapiens), Q9Y468. AlphaScreen L3MBTL1–H3K9me1 peptide binding. AID 485360, 2010; note: nearly all actives have a fitted effect of over 60% in size
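First, the protein-peptide complex forms for 30 min at room temperature (L3MBTL1 50 nM, biotinylated H3K9me1 peptide 75 nM). Next, compounds are pin-transferred and incubated 30 min. Finally, AlphaScreen beads are added and read after 30 min.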
BAZ2B block: qHTS Assay for Inhibitors of BAZ2B | Bromodomain adjacent to zinc finger domain protein 2B (Homo sapiens), Q9UIF8 | AlphaScreen BAZ2B-H3K14Ac peptide displacement | Potency, µM (top dose mostly 114 µM), hits mostly inhibitors | 4.4% of 360,000 active | AID 504333, 2011; note: nearly all actives have a fitted effect of over 60% in size
Target sequence (Q9UIF8 whole entry, looked up, the tested form may be a part): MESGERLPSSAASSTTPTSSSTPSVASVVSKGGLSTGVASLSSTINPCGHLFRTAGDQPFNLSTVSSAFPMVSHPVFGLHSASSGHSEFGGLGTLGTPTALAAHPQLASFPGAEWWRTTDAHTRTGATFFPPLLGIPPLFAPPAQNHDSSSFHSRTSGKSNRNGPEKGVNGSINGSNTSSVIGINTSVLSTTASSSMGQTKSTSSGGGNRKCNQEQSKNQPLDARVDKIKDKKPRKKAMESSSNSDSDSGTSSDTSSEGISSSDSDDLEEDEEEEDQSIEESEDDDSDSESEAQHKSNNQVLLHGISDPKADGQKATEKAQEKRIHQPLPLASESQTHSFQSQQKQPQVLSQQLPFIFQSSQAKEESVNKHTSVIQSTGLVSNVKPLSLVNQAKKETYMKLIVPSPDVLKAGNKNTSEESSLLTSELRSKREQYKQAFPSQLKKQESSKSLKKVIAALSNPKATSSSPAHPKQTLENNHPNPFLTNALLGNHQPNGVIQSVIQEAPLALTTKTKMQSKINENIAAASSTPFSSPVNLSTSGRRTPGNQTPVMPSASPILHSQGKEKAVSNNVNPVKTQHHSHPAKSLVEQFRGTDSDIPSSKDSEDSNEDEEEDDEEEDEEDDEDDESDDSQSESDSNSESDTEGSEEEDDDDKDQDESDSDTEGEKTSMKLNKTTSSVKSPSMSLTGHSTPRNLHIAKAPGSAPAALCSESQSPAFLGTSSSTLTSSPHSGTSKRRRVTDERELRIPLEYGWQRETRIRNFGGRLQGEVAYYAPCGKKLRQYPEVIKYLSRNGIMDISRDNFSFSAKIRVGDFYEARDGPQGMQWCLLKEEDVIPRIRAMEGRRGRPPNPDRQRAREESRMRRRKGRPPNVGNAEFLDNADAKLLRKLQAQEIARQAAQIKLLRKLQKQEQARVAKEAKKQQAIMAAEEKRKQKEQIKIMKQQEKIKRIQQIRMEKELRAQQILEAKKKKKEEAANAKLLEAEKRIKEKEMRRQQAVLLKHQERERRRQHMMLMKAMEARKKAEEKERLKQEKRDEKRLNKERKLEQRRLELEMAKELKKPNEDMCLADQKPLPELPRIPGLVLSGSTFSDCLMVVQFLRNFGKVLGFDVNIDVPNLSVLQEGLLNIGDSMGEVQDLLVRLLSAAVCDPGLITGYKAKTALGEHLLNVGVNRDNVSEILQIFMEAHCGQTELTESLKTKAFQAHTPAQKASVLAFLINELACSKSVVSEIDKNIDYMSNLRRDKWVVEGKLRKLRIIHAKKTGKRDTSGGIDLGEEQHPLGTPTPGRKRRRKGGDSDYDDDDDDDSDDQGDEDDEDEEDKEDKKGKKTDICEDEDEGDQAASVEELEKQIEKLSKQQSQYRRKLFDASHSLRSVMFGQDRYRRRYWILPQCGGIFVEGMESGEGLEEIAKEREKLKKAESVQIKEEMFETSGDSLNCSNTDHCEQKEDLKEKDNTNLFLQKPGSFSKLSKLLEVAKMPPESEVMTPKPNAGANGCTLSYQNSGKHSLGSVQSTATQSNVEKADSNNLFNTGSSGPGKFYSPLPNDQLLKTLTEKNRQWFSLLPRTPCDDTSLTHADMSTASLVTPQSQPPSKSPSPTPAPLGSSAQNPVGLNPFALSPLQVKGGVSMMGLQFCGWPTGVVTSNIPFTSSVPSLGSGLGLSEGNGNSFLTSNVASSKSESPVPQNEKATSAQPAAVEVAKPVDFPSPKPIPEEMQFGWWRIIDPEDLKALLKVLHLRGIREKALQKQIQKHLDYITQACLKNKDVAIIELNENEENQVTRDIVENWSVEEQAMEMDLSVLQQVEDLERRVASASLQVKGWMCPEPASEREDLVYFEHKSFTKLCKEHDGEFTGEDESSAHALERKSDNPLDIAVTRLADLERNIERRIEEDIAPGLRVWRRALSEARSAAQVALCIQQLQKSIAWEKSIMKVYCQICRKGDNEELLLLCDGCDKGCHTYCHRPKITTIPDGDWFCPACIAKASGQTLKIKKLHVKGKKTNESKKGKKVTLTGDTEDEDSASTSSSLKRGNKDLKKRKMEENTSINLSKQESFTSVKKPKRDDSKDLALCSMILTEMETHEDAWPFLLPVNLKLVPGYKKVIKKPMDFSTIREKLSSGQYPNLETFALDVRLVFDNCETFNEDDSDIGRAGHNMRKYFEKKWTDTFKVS
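BAZ2B 50 nM plus b-H3(5-23)K14Ac 50 nM, PBS pH 7.4/0.01% Tween-20, 30 min RT; compound added (max 110 uM), 30 min RT; streptavidin donor/Ni-chelate acceptor beads 10 ug/mL final, 20 min dark; AlphaScreen read.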
G9a inh: qHTS Assay for Inhibitors of Histone Lysine Methyltransferase G9a; Histone-lysine N-methyltransferase EHMT2 (Homo sapiens), Q96KQ7; G9a H3K9 monomethylation, AlphaScreen, 2 h; Potency, µM (series often up to 102 µM), actives largely listed as inhibitors; 8.8% of 350,000 active; AID 504332, 2011; note: nearly all actives have a fitted effect of over 75% in size
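Quantitative HTS format: methyltransferase activity on a biotin-tagged H3K9 peptide is measured by AlphaScreen, using a rabbit anti-monomethyl-H3K9 antibody with streptavidin donor and anti-IgG acceptor beads. Final levels are 20 nM enzyme, 500 nM peptide, 20 uM SAM; 2 h RT.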
Sfp inh: qHTS Assay for Inhibitors of Bacillus subtilis Sfp phosphopantetheinyl transferase (PPTase); 4'-phosphopantetheinyl transferase ffp (Bacillus subtilis), Q9F4F7; 3.5% of 310,000 active; Biochemical Sfp PPTase activity, qHTS; Potency, µM, hits mostly inhibitors; AID 1490, 2009;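 note: the enzyme is Sfp with the accession as filed and its product quenches rhodamine fluorescence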
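Fluorescence-quenching assay with 15 nM Sfp, 5 uM rhodamine-CoA and 12.5 uM BHQ-2-labelled ybbR peptide in pH 7.6 Hepes/MgCl2 buffer. Enzyme was pre-incubated with compound for 15 min at room temperature. Rate was taken from the 30-min fluorescence change (525/598 nm).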
HP1b chromo inh: HTS for Inhibitors of HP1-beta Chromodomain Interactions with Methylated Histone Tails. Chromobox protein homolog 1 (Homo sapiens), P83916. AID 540317, 2011. Potency, µM (doses to about 114 µM), usual class: inhibitors. AlphaScreen HP1-beta / biotin-H3K9me3 peptide binding. 0.56% of 390,000 active; note: nearly all actives have a fitted effect of over 70% in size
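Compound inhibition of the preformed complex between 50 nM HP1-beta and 50 nM biotinylated H3K9me3 peptide was read by AlphaScreen. Buffer was PBS pH 7.4 with 0.01% Tween-20. Incubations ran 30 min at room temperature, with 10 ug/mL donor/acceptor beads.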
Numbers stand for hits; [ ] = another dose, or the depositor's remark. Calls come from the whole dose curve; as a rule, active = well fitted curve in the direction sought with a large enough effect; inconclusive = small, poorly fitted or top-dose-only effect, or another doubt; inactive = no such curve, though single readings can be large; an effect the other way counts as inactive or inconclusive.

Cc1ccc2cc3c(ccc4ccccc43)c3c2c1CC3 was read as G9a inh inconclusive and Sfp inh 50µM.
`CC[C@H](C)[C@H](NC(=O)[C@H](CCCN=C(N)N)NC(=O)[C@H](CCCN=C(N)N)NC(=O)[C@H](CC(C)C)NC(=O)[C@H](Cc1ccccc1)NC(=O)CNC(=O)CNC(=O)[C@@H](N)Cc1ccc(O)cc1)C(=O)O` gave G9a inh inactive and Sfp inh inactive.
For CC(C)CN1CCCC2(CCN(C(=O)Oc3ccccc3)CC2)C1 the results were G9a inh inactive[12.7 µM] and Sfp inh inactive.
For S=c1[nH]nc(C2CC2)n1Cc1ccco1 the results were JMJD2A Tudor inh 22.4µM, BAZ2B block inactive, G9a inh 2.51µM, Sfp inh inactive and HP1b chromo inh inactive.
For COc1cccc(NC(=O)[C@@H](NC(=O)N2C[C@H]3C[C@@H](C2)c2cccc(=O)n2C3)C(C)C)c1 the results were JMJD2A Tudor inh inactive, BAZ2B block inactive, Sfp inh inactive and HP1b chromo inh inactive.
Screening Cc1ccc(N2C(=O)NC(=O)/C(=C\c3ccc([N+](=O)[O-])o3)C2=O)cc1 returned L3MBTL1 inh 3.5µM, BAZ2B block 20µM, G9a inh 6.3µM and Sfp inh inconclusive.
`FC(F)(F)c1ccccc1CNCCc1c[nH]c2ccccc12` gave JMJD2A Tudor inh 17.8µM, BAZ2B block 44.7µM, G9a inh inactive[2.33 µM], Sfp inh inactive and HP1b chromo inh inactive.
For C[C@@]12CC[C@H]3[C@@H](CC[C@@H]4C[C@H]5S[C@H]5C[C@]43C)[C@H]1CC[C@H]2O the results were G9a inh inactive[21.5 µM] and Sfp inh inactive.
For CCN(CC)c1ccc(/C=C2/C(=O)NC(=O)N(Cc3ccco3)C2=O)cc1 the results were JMJD2A Tudor inh inconclusive, L3MBTL1 inh inconclusive, BAZ2B block 39.8µM, G9a inh inconclusive, Sfp inh 50.1µM and HP1b chromo inh inactive.
Screening Cn1cc(C=C(C#N)C#N)c2ccccc21 returned JMJD2A Tudor inh inactive, L3MBTL1 inh inactive, BAZ2B block inactive, Sfp inh inactive and HP1b chromo inh inactive.
Cc1cc(/C=C2/C(=O)NC(=O)N(Cc3ccco3)C2=O)c(C)n1-c1ccccc1 was read as JMJD2A Tudor inh 50.1µM, L3MBTL1 inh inactive, BAZ2B block inconclusive, G9a inh 10µM, Sfp inh inactive and HP1b chromo inh 70.8µM.
For COC(=O)C1=Nc2ccccc2/C1=C\c1c(O)n(-c2ccc(OC)cc2)c(=O)[nH]c1=O the results were JMJD2A Tudor inh inconclusive, L3MBTL1 inh inactive, BAZ2B block 79.4µM, G9a inh inactive[12.7 µM], Sfp inh 50.1µM and HP1b chromo inh inactive.
`Cc1ccccc1NC(=S)NC(NC(=O)CF)C(Cl)(Cl)Cl` (configuration not stated) gave JMJD2A Tudor inh inactive, L3MBTL1 inh inactive, BAZ2B block inactive, G9a inh inactive, Sfp inh inactive and HP1b chromo inh inactive.
`O=C1Nc2ccc(Cl)cc2C(c2ccccc2Cl)=NC1O` (configuration not stated) gave G9a inh inactive and Sfp inh inactive.
`Oc1cc2c(cc1O)[C@H]1c3ccccc3CN[C@H]1CC2` gave G9a inh 1.4µM and Sfp inh 40µM.
For c1ccc(N2CCCC3(CCNCC3)C2)nc1 the results were G9a inh inactive[12.7 µM] and Sfp inh inactive.
Screening O=C(C/C=N\OCc1c(Cl)cccc1Cl)Oc1ccc(Cl)cc1Cl returned JMJD2A Tudor inh inactive, BAZ2B block inactive, G9a inh inconclusive, Sfp inh inactive and HP1b chromo inh inactive.
Screening COc1ccc(NC(=O)N2C[C@@H]3C[C@@H](C2)c2cccc(=O)n2C3)c(OC)c1 returned JMJD2A Tudor inh inactive, L3MBTL1 inh inactive, BAZ2B block inactive, G9a inh 3.55µM, Sfp inh inactive and HP1b chromo inh inactive.
COc1ccc(C(=O)N/N=C/C23CC[C@@H](O)CC2(O)CC[C@@H]2[C@@H]3CCC3(C)C(C4=CC(=O)OC4)CCC23O)cc1 (some centres not stated) was read as JMJD2A Tudor inh inactive, BAZ2B block inactive, G9a inh 50.1µM, Sfp inh inactive and HP1b chromo inh inactive.
`C=CCn1c(=O)c(C=Nc2cccc([N+](=O)[O-])c2)c(O)n(CCCC)c1=O` gave JMJD2A Tudor inh inconclusive, L3MBTL1 inh inactive, BAZ2B block inactive, G9a inh 70.8µM, Sfp inh inactive and HP1b chromo inh inactive.
For COc1ccc(OC)c(-n2c(O)c(/C=C3\C(C)=Nc4ccccc43)c(=O)[nH]c2=O)c1 the results were JMJD2A Tudor inh inactive, BAZ2B block inactive, G9a inh 50.1µM, Sfp inh inactive and HP1b chromo inh inactive.
O=C1CC(=O)N(Cc2ccccc2)C(=O)N1 was read as JMJD2A Tudor inh inactive and HP1b chromo inh inactive.
`COc1cc(/C=C/[N+](=O)[O-])ccc1O` gave JMJD2A Tudor inh inconclusive, L3MBTL1 inh inactive, BAZ2B block 44.7µM, G9a inh 6.31µM, Sfp inh inconclusive and HP1b chromo inh inconclusive.
Screening O=c1cccc2n1CC1CC2CN2CCCCC12 (configuration not stated) returned Sfp inh inactive.
For Cc1cc(/C=C2\C(=O)NC(=O)N(c3ccc(Br)cc3)C2=O)c(C)n1C the results were JMJD2A Tudor inh inactive, BAZ2B block inactive, G9a inh inconclusive, Sfp inh inactive and HP1b chromo inh inactive.
Screening N[C@H](CP(=O)(O)O)C(=O)O returned Sfp inh inactive.
`Cc1ccc(C(=O)c2cn(CC(=O)Nc3ccc(C(C)C)cc3)c3nc(C)ccc3c2=O)cc1` gave JMJD2A Tudor inh inconclusive, BAZ2B block inactive, G9a inh inactive and HP1b chromo inh inactive.
`Cc1ccc(-n2c(-c3nn(C)c(C)c3Cl)n[nH]c2=S)cc1` gave JMJD2A Tudor inh inconclusive, BAZ2B block inactive, G9a inh inconclusive, Sfp inh 56µM and HP1b chromo inh inactive.
Fc1ccccc1CNCCc1c[nH]c2ccccc12 was read as JMJD2A Tudor inh 44.7µM, BAZ2B block 56.2µM, G9a inh inconclusive, Sfp inh inactive and HP1b chromo inh inconclusive.
